Pf Dd2 growth – qHTS Primary assay for Inhibitors of Plasmodium falciparum Dd2 growth in vitro; P. falciparum Dd2 growth, SYBR Green, 72 h; Potency, µM (doses to about 28.9 µM), actives largely listed as inhibitors; actives 4.3% (n = 120,000); AID 1347417, 2020; active = well fitted inhibition curve with a large enough effect; note: nearly all actives have a fitted effect of over 65% in size
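Infected erythrocytes (Dd2, 0.3% parasitemia, 2.5% hematocrit final) are added to compound in RPMI-1640/Albumax II medium, grown 72 h at 37C in low oxygen, then lysed with saponin/Triton-X containing SYBR Green and read by fluorescence.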
Each line names hits and unclear results; the compound was inactive in the other large screens. The entries come from a sample that favours hits as a whole.

CSc1ccc(-c2nc(CN(C)Cc3cc(C)no3)c(C)o2)cc1	none
CC(=O)N1CCN(C(=O)C[C@@H]2CCNC[C@@H]2Cc2cc(CN3CCOCC3)on2)CC1	none
NCCc1ccc(CN2C[C@@H]3CC[C@H](C2)N(Cc2ccccc2)C3)cc1	Pf Dd2 growth 11µM
Cc1cccc(NC(=O)C(=O)NCC(c2ccc3c(c2)OCO3)N2CCN(c3ccccc3)CC2)c1 (stereo not given)	none
O=C1Nc2ccccc2CC12CCN(Cc1cccc3ccccc13)CC2	none
CCC1CCCCN1CCCNC(=O)c1cc2c(Cl)nc3ccc(C)cc3c2s1 (stereo not given)	Pf Dd2 growth 3.5µM
Cc1c(CN2CCN(Cc3cccs3)C(CCO)C2)cnn1C (stereo not given)	none
NCCn1cc(C(=O)NC2C3CN4CCN(C3)CC2(c2ccccc2)C4)nn1 (stereo not given)	none
COc1ccc(C(=O)N2C[C@@H](F)C[C@H]2C(=O)N2CCCCC2)cc1	none
CS(=O)(=O)N1CCC(C2CCN(Cc3cccs3)C2)CC1 (stereo not given)	Pf Dd2 growth 13µM
COc1ccccc1CNC(=O)Cc1csc2nc(-c3ccccc3)cn12	none
COc1cc(CN2CCC(C)(NC(C)=O)CC2)cc(-c2ccccc2)c1	none
CCc1cccc(C)c1NC(=O)C1CCN(S(=O)(=O)c2cccc3nonc23)CC1	none
CN1CC(=O)N(c2ccc(Cl)cc2)Cc2c1ncnc2N1CCC(Cc2ccccc2)CC1	Pf Dd2 growth 12.6µM
O=C(NC1CCCN(c2cc(N3CCCC3)ncn2)C1)c1ccsc1 (stereo not given)	none
COc1ccccc1-c1noc(-c2nnn3c2COC(c2ccc(F)cc2)C3)n1 (stereo not given)	none
CC1=NOC2(CCN(Cc3ccc(F)cc3)CC2)C1	none
COC(=O)c1ccc2nc(CO[C@H]3CN(Cc4ccc(C(F)(F)F)cc4)C[C@H]3F)[nH]c2c1	none
Cc1ccc(C(=O)Nc2cccc(C(=O)O)c2)cc1S(=O)(=O)N1CCCC1	none
CCOC(=O)c1sc2ccccc2c1S(=O)(=O)Nc1cccc(C(F)(F)F)c1	none
CCCN(C)c1nccnc1OC1CCN(C(=O)c2ccc(F)cc2)C1 (stereo not given)	Pf Dd2 growth 10µM
O=C1CCN(C(=O)C2CCN(C(=O)CN3CCCC3=O)CC2)CCCCCCN1	none
COCC1CN(C(=O)COc2ccccc2)CC12CCNCC2 (stereo not given)	none
CCN1CCN(CCCNC(=O)c2cnn(-c3ccc(OC)cc3)c2C2CCN(C(=O)OC(C)(C)C)CC2)CC1	none
CN(C)C1(Cc2cc(-c3ccc(F)cc3)on2)COC1	none
C=CCC(=O)N1CCCC1C(=O)Nc1ccc(-c2cccc(OC)c2)cc1 (stereo not given)	none
O=C(NCCC1CCN(C(=O)Nc2ccc(F)cc2)CC1)c1cc(F)ccc1F	none
Cn1c([C@H]2CCN(Cc3ccccc3)C2)nc2ccccc21	none
COc1cccc(C2CNC(=O)c3nc(-c4ccc(C(=O)N(C)C)o4)[nH]c3C2)c1 (stereo not given)	none
CCC(Sc1nc2c(sc3ccccc32)c(=O)n1CCc1ccc(OC)c(OC)c1)C(=O)N(CC)CC (stereo not given)	Pf Dd2 growth 3.98µM
O=C(CCc1nc2ccccc2[nH]1)NC1CCN(C(=O)N2CC3CC(C2)[C@H]2CCCC(=O)N2C3)CC1 (stereo not given in full)	none
COc1ccc(-c2cc(OC(=O)c3ccc(F)cc3)c3c(C)oc(C)c3c(=O)c2)cc1OC	Pf Dd2 growth 10µM
O=C(Cc1ccc(F)cc1)N1CCC2(CC1)NC(=O)N(c1ccc(F)cc1)N2	none
Cc1nn(-c2ccc(F)cc2)c(C)c1[C@@H]1C=C[C@@H](NC(=O)NC(C)C)C1	Pf Dd2 growth 8.9µM
CCOc1ccc(C(=O)N2CC(C(=O)NC3CCCCC3)C3(CCOCC3)C2)cc1 (stereo not given)	none
O=C(NC1CCC1)c1ccc2c(c1)C1(CCN(CC3CC3)C1)CN2Cc1ccccc1 (stereo not given)	Pf Dd2 growth 14.1µM
COc1cccc(N2C(=O)[C@@H]3C[C@@H](NC(=O)CSC)CCN3C2=O)c1	none
Cc1ccc(C)c(N2CCN(C(=O)c3cc(-c4ccncc4)cn3C)CC2)c1	none
CC(C)c1nc2c(c(-c3ccc(O)cc3)n1)CN(Cc1cccn1C)CC2	none
CC(C)c1nc2c(c(-c3ccc(O)cc3)n1)CN(Cc1cccnc1)CC2	none
CCOc1ccccc1C(=O)N1CC2CC(C1)[C@H]1CCCC(=O)N1C2 (stereo not given in full)	none
O=C(NC1CC1)C1CN(c2ccccc2)C(=O)N1 (stereo not given)	none
CNC(=O)[C@@H](c1ccc(Cl)cc1)N1CCC[C@H]1C(=O)N1CCC1	none
Cc1ccc2c(=O)cc(C(=O)Nc3ccc(S(=O)(=O)N4CCCC(C)C4)cc3)oc2c1C (stereo not given)	none
CCOc1cc(C(=O)N2CCc3c([nH]c4ccccc34)C2c2ccccc2)cc(OCC)c1OCC (stereo not given)	Pf Dd2 growth 2µM
COc1cccc(C(=O)N2CCCC(c3nn(-c4ccccc4)c(=O)[nH]3)C2)c1 (stereo not given)	none
COCCN1CCCN(C(=O)c2ccc(F)c(F)c2)c2ccccc21	none
COc1ccc(-c2noc(C(=O)O)c2[C@@H](C)NS(=O)(=O)CC(C)C)cc1	none
Cc1cc(=O)n(CC(=O)NCc2ccccc2Br)c(N2CCOCC2)n1	none
O=C1NCCCCCN(Cc2ccccn2)[C@H]2CCC[C@@H]12	none
CCOc1ccc(NC(=O)c2cnn3c2NC(c2cccc(OC)c2)=CC3c2ccccc2)cc1 (stereo not given)	Pf Dd2 growth 1.4µM
COCCN1CCCCCC(O)c2cc(C(=O)NCCCN3CCCc4ccccc43)ccc21 (stereo not given)	none
Cc1nnc(NC(=O)NCCn2nc(-c3ccccc3)ccc2=O)s1	none
O=C1CC(c2ccccc2)N(C(=O)c2ccsc2)CCCCCN1 (stereo not given)	none
O=c1c(-c2cccs2)ccc2n1C[C@H]1C[C@@H]2CN(Cc2cc3ccccc3o2)C1	none
COc1ccc2[nH]cc(CCNC(=O)C3CCCN(C(C)=O)C3)c2c1 (stereo not given)	none
COc1ccc(-c2nnc([C@H]3CCN(Cc4cccc(C#N)c4)C3)o2)cc1	Pf Dd2 growth 14µM
CCn1c(-c2ccccc2)nn(CC(=O)NCc2noc(-c3ccco3)n2)c1=O	none
O=C(NC1CCN(c2nc3ncccc3o2)CC1)c1ccccc1	none
CC(=O)c1ccc(NC(=O)c2cc(C)nn2-c2ccccc2)cc1	none
COc1ccc(CN2C(=O)c3oc4ccc(F)cc4c(=O)c3C2c2ccc(O)cc2)cc1 (stereo not given)	none
Cc1ccc(OCC(=O)c2ccc3c(c2)N(CCCC(=O)N2CCCC2)C(=O)CO3)cc1C	none
CCOC(=O)C1=C(C)N=C2SC=C(CC(=O)NC3CC3)N2C1c1ccccc1C (stereo not given)	none
O=C1CN(C(=O)c2ccc(S(=O)(=O)N3CCCC3)cc2)C(c2ccccc2)c2cc(F)ccc2N1 (stereo not given)	none
CC(C)c1nc2c(c(-c3ccc(Cl)cc3)n1)CCN(C(=O)c1ccc(C(F)(F)F)cc1)CC2	Pf Dd2 growth 10µM
O=[S+]1([O-])NCC2(CCN(CC3CCCCC3)C2)Nc2ccccc21 (stereo not given)	Pf Dd2 growth 4.5µM
CC(C)c1cccc(NC(=O)CN2C(=O)NC3(CCS(=O)(=O)CC3)C2=O)c1	none
Cc1nn(-c2ccc(C(F)(F)F)cc2)c(C)c1[C@@H]1C=C[C@@H](NC(=O)CCC(=O)O)C1	none

High-throughput results deposited in PubChem by National Center for Advancing Translational Sciences (NCATS).
